Over roughly 33,000 sequences, “e-score” has its median near -0.038; the highest 2% begin near 0.33. This excerpt belongs to a sample that is enriched for the highest values.
What follows are sequences tested against T1, GST-Rok-C97-191 (Bacillus subtilis subsp. subtilis str. …, UniProt O34857 97-191) (assay: protein binding microarray; Rok is a gene silencer of Bacillus subtilis; high values mean tight binding). Conditions: protein: recombinant; tags: GST (pTH5325, pDEST15-Magic modified); dsDNA, one strand shown.
T1 sequence: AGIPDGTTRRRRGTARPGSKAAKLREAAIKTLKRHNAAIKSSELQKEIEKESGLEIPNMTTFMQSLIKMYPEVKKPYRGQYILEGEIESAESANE
Procedure, shortened: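 Each has a 25-mer constant primer and a 35-mer variable part from a de Bruijn sequence of order 10, covering every non-palindromic 8-mer at least 32 times (palindromic 16). Preference for each 8-mer is given as a rank-based, unitless enrichment score (E-score). Its range runs from 0.5 (most favored) to −0.5 (most disfavored).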

Compared with AAAAGACG, TAACGGTA is higher in binding signal: 0.0272 E-score for the first, 0.278 E-score for the second.

First: CTTGAAGA
Second: AGTTATAC
The binding signal of the first is lower: -0.0244 E-score for the first, 0.241 E-score for the second.

Compared with CTTTATAC, ATTTATGG is lower in binding signal: 0.227 E-score for the first, 0.174 E-score for the second.

First: ATTTATAG
Second: ATTTATAA
The binding signal of the first is higher: 0.358 E-score for the first, 0.294 E-score for the second.

Compared with ATTTATAC, GACTCTCA is lower in binding signal: 0.348 E-score for the first, -0.0851 E-score for the second.

Going from GGTCTGCA to ATCTACAC, the binding signal rises from -0.0588 E-score to 0.273 E-score.

Compared with ATCTACAG, AACTACAC is higher in binding signal: 0.309 E-score for the first, 0.33 E-score for the second.

Compared with AGCTACAT, CACTACAC is lower in binding signal: 0.368 E-score for the first, 0.0572 E-score for the second.

First: AACTACAA
Second: GACTACAA
The binding signal of the first is higher: 0.348 E-score for the first, -0.00391 E-score for the second.

Compared with AGCTACAC, AGCTACAA is higher in binding signal: 0.169 E-score for the first, 0.209 E-score for the second.

First: CACTACAA
Second: ATCTACAT
The binding signal of the first is lower: 0.173 E-score for the first, 0.342 E-score for the second.

Compared with GACTACAC, AGAACTGG is lower in binding signal: -0.000838 E-score for the first, -0.0864 E-score for the second.

Compared with CAATGGGC, AATCGCCA is higher in binding signal: -0.197 E-score for the first, -0.00284 E-score for the second.

Going from AAAGCCAT to GTTCCTGA, the binding signal rises from -0.088 E-score to -0.0326 E-score.

Going from ACTCGTTA to AACTACGC, the binding signal falls from 0.225 E-score to 0.126 E-score.

First: AACTACGA
Second: ACCTACAT
The binding signal of the first is higher: 0.283 E-score for the first, 0.227 E-score for the second.

Compared with AACTACAG, AACTACAT is higher in binding signal: 0.327 E-score for the first, 0.364 E-score for the second.

Going from AACTACGT to AACAATGA, the binding signal falls from 0.338 E-score to 0.0026 E-score.

Compared with ACGAGCAG, ATTTTGAC is higher in binding signal: -0.19 E-score for the first, 0.235 E-score for the second.

First: ACGCTCAC
Second: ACCATAAC
The binding signal of the first is lower: -0.0887 E-score for the first, 0.0976 E-score for the second.

Compared with GACTTTAC, AAATCTGT is higher in binding signal: -0.0515 E-score for the first, 0.141 E-score for the second.

Compared with AAATCTGC, ACATCTAG is higher in binding signal: -0.0413 E-score for the first, 0.323 E-score for the second.

First: AAATCTTC
Second: AAATCTAT
The binding signal of the first is lower: 0.0559 E-score for the first, 0.4 E-score for the second.

Compared with CAATCTAG, AAATCTAG is higher in binding signal: 0.206 E-score for the first, 0.352 E-score for the second.

Going from AAATCTAC to AAATCTAA, the binding signal falls from 0.441 E-score to 0.202 E-score.

Compared with AGCTTTCG, GAGAACCC is higher in binding signal: -0.16 E-score for the first, -0.104 E-score for the second.

First: CCTTCTAC
Second: AAGTTGGA
The binding signal of the first is higher: 0.235 E-score for the first, -0.145 E-score for the second.

First: AGCAATTG
Second: AGCAATTA
The binding signal of the first is higher: 0.332 E-score for the first, 0.303 E-score for the second.

Compared with AGCAATTC, CGGCCGAG is lower in binding signal: 0.115 E-score for the first, -0.169 E-score for the second.

First: AGCGCCCC
Second: AGGGACCC
The binding signal of the first is lower: -0.198 E-score for the first, -0.173 E-score for the second.

First: CTTCTACC
Second: CTTCTAGC
The binding signal of the first is higher: 0.348 E-score for the first, 0.138 E-score for the second.

Compared with ATTCTACA, ATTCTACG is lower in binding signal: 0.382 E-score for the first, 0.179 E-score for the second.

Compared with ATTCTATC, CTTCTACA is lower in binding signal: 0.414 E-score for the first, 0.273 E-score for the second.

Going from GTTCTACA to ACTCTACC, the binding signal falls from 0.247 E-score to -0.0607 E-score.

Going from CTTCTATC to ATTCTATA, the binding signal falls from 0.241 E-score to 0.224 E-score.

First: ATTCTACC
Second: ATTCTAGC
The binding signal of the first is higher: 0.467 E-score for the first, 0.249 E-score for the second.

Going from ATTCAGTC to AAGTATGA, the binding signal rises from 0.00215 E-score to 0.179 E-score.

Compared with ATTCAATG, AACAGCGT is lower in binding signal: -0.0215 E-score for the first, -0.0978 E-score for the second.

First: AAGCATGG
Second: TAAATGCA
The binding signal of the first is lower: -0.183 E-score for the first, 0.289 E-score for the second.

Compared with TGAATTAA, AGTTGAAC is lower in binding signal: 0.0945 E-score for the first, -0.0218 E-score for the second.

First: AGTAGGTA
Second: GGTAGGAA
The binding signal of the first is higher: 0.4 E-score for the first, 0.247 E-score for the second.

First: CCTAGGTA
Second: AGTAGGTG
The binding signal of the first is higher: 0.144 E-score for the first, 0.127 E-score for the second.

First: GGTAGGTA
Second: AGTAGGTC
The binding signal of the first is higher: 0.331 E-score for the first, 0.159 E-score for the second.
